In all, about 1,100 compounds went through this assay and about 940 (85%) were called active.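 The calls were made as follows: active = inhibition exceeding 3 SD of buffer-only control wells (cut at about 26% in these data); inactive = the rest.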 The set was probably picked from earlier hits. These entries were drawn from the full list.
Test: carbachol calcium response changes in non-induced cells, primary screen, counter-screen for RGS4 activator project, cell-based, HEK293 M3R, non-induced RGS4, Fluo-4 calcium (AID 602283);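 also: percent drop in integrated peak-minus-baseline over baseline Fluo4 ratio after carbachol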
Conditions: HEK293 M3R non-induced RGS4, Fluo4 calcium flux; at 10 µM; stronger effect = higher value; after carbachol challenge at its EC90

Row | SMILES | inhibition
1 | C=CC12CN(C)[C@@H]3C4CO[C@H](C[C@H]41)[C@]1(C(=O)Nc4ccccc41)[C@@H]32 (some centres not stated) | 83.8% (active)
2 | CC(C)Oc1cccc(C(=O)C2CCCN(C3CCOCC3)C2)c1 (configuration not stated) | 83.8% (active)
